Measurements taken from PubChem BioAssay (NCI).
This is part of a sample that, as a whole, favours compounds with a hit. Of some 83,000 tested, about 20% had one in any assay.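 96-well plates, one dose, 48 hours. Percent growth reported; active if below 10.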 Values without a mark were called inactive. Activity calls are given as the source filed them.

What follows are compounds tested on HL-60(TB) leukemia (assay: NCI-60 one-dose screen, 48 h (100 = growth as untreated, 0 = no growth, -100 = all killed)). Settings: 10 µM unless noted.

SMILES	growth
CS(=O)(=O)Nc1cncc(-c2ccc3ncnc(Nc4ccc(F)c(Cl)c4)c3c2)c1	6.11% (active)
CN(C)CC(C)(C)C(=O)/C=C/c1ccccc1	-15.3% [25 µM] (active)
COc1ccc(-n2c(/C=C/c3ccc(O)c(OC)c3)cc(/C=C/c3ccc(O)c(OC)c3)nc2=O)cc1	33.7%
Cc1nn(C)c2ncnc(N/N=C/c3cccc(O)c3O)c12	-1.19% (active)
COCCn1cc(-c2nc(-c3cc4cccnc4[nH]3)cs2)c2cc(OC)ccc21	55.5%
Cc1oc2c(c1C(=O)N1CC[C@@H](N)C1)C(=O)c1c(c(O)c3ccccc3c1O)C2=O	-22.8% (active)
CC/C(=C(/c1ccc(Cl)cc1)c1ccc(OCCN2CCCCC2)cc1)c1ccc(OC)cc1	24%
O=C(CCCOc1ccc(Br)cc1)Nc1ncc(Cc2ccc(F)cc2)s1	34.7%
CC1SC(c2cccc(Oc3ccccc3)c2)N(CCc2cccs2)C1=O (stereo not given)	-21.9% (active)
COc1ccc(-c2nc3sc(-c4cc(OC)c(OC)c(OC)c4)nn3c2/C=C2/C(=O)Nc3ccc(F)cc32)cc1	35.8%
COC12CC(=O)C(C(C)=O)=C(O)C1(C)c1c(O)c(C)c(O)c(C(C)=O)c1O2 (stereo not given)	61.7%
O=C(Nc1cccc(C(=O)N2CCc3ccc(Cl)cc32)c1)c1ccco1	1.39% (active)
COc1cccc(-c2nc3occn3c2-c2ccnc(NCCNS(=O)(=O)c3cccc4ccccc34)n2)c1	121%
Nc1cccc(Cl)c1N	79%
O=C(Nc1nc(-c2ccc(Cl)cc2)cs1)c1cc(O)c(O)c(O)c1	10.4%
CCCC[N+]1(C)CCN=C1Cc1ccccc1 (stereo not given)	88.9%
COc1cc(C(=O)CCCl)ccc1O	95.8%
Cc1cccc(Oc2ccc(Nc3ncnc4ccc(NC(=O)CN5CCN(C)CC5)cc34)cc2Cl)c1	-40.2% (active)
Nc1nc2nnc(-c3ccccc3)c(-c3ccccc3)n2n1	146%
CCCCN(CCC)CCCCCCCCCCN1CCCc2ccccc21	42.2%

SMILES	growth
CCc1cccc(C)c1NC(=O)c1sc2nc3c(cc2c1N)C(=O)CCC3	-22.4% (active)
Cc1cc2c(cc1C)N(C(=O)CCl)CC(=O)N2	8.25% (active)
Cc1ccc(C2=NN(c3ccc(S(=O)(=O)NC(=O)NCc4ccccc4)cc3)C(c3ccc(N(C)C)cc3)C2)c(C)c1 (stereo not given)	-1.6% (active)
Cn1c(=O)cc2c3c(c(NCCCO)ccc31)C(=O)c1ccccc1-2	50.8%
COc1cc2c(cc1OC)-c1ccc3cc4c(cc3c1N(CCCN1CCCCC1)C2)OCO4	37.1%
Cc1ccc(NS(=O)(=O)c2ccc3c(c2)C(=O)CC(c2ccc(C(=O)C(C)C)cc2)N3)cc1C (stereo not given)	61.4%
C=C1C(=O)O[C@H]2[C@H]1CC/C(COC(=O)c1cc3ccccc3s1)=C\CC[C@@]1(C)O[C@@H]21	-33.8% (active)
CC(=O)N1N=C(c2ccc(-n3ccc(C(F)(F)F)n3)c(F)c2)CC1c1ccc[nH]1 (stereo not given)	98.8%
COc1ccc2c(c1)cn1c3ccc(O)cc3[nH]c(=O)c21	-21.7% (active)
CC(C)(C)c1[nH]nc2c1C(c1cc3ccccc3[nH]c1=O)Nc1cc(C(=O)Nc3ccc(Cl)cc3)ccc1N2 (stereo not given)	55.9%
O=C1C(Cl)=C(Nc2ccc3c(c2NC2=C(Cl)C(=O)c4ccccc4C2=O)C(=O)c2ccccc2C3=O)C(=O)c2ccccc21	-8.26% (active)
COC(=O)c1nc(-c2ccccc2)oc1S(=O)(=O)N(C)CCO	-24.6% (active)
CCCCCC(=O)Oc1ccc(/C(=C(/C)Cc2ccc(OC)cc2)c2ccc(OCCCN(C)C)cc2)cc1	62%
O=C(O)CCCC(=O)O	99%
COc1cccc(-c2cc3c(O)cc(C#N)cc3[nH]2)c1	21.3%
CC(C)C1=NOC(=O)C1=Cc1cn(-c2ccccc2)nc1-c1cccc([N+](=O)[O-])c1	-4.77% (active)
Cc1ccc(Nc2ccc(O)c3c2C(=O)c2c(O)ccc(Nc4ccc(C)cc4)c2C3=O)cc1	108%
C/C(=N\O)c1ccc(NC(=O)CSc2nnc(-c3cc(-c4ccc(S(N)(=O)=O)cc4)nc4ccccc34)n2-c2ccccc2)cc1	24.1%
CCCCn1c(-c2ccc(-c3nc(-c4ccc(Cl)cc4)no3)cc2)nc(-c2ccccc2)c1-c1ccccc1	61.4%
O=C(NC(Cc1nnc2n(Cc3ccccc3)c(=O)c3c4c(sc3n12)CCCC4)c1ccccc1)c1ccccc1 (stereo not given)	-70.3% (active)
